Sampled rows, rich in hits. Any-hit rate of the full collection: about 7.4%.
FLuc counter = firefly luciferase modulation, counter-screen for miR-21 project; P08659; Potency, µM (titrated, usually from 57.5 µM), without a hit: at the top dose activity change, negative = inhibition, actives largely listed as inhibitors; AID 588342; purified FLuc, Km substrates, luminescence inhibition; hit rate 6.9% among 360,000;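 also: plate controls were vehicle for no effect and reference inhibitor for full effect; nearly all actives have a fitted effect of over 55% in size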
Target sequence (P08659 whole entry, looked up): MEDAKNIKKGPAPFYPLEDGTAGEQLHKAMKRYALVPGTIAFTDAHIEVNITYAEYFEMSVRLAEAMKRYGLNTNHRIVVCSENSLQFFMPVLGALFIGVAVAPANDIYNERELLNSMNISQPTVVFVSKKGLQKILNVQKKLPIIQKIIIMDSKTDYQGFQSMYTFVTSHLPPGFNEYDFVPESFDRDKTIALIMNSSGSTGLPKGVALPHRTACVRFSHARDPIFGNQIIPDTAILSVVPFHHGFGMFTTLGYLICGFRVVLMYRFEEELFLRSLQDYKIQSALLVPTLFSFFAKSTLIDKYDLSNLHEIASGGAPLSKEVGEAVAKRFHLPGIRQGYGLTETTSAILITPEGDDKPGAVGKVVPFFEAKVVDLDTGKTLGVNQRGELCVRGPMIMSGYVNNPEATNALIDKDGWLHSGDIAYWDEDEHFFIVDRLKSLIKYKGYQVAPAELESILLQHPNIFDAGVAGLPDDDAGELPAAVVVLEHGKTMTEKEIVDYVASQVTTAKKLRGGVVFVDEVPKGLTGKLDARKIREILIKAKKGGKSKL
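Purified P. pyralis luciferase (10nM final) with 10uM D-luciferin and 10uM ATP (Km levels) in 50mM Tris acetate pH 7.5, 10mM Mg acetate, 0.01% Tween-20, 0.05% BSA; qHTS 6-point titration, ~60 µM downward; luminescence read.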
ELG1 genotox = inducers of genotoxicity in HEK293T ELG1-luciferase cells. HEK293T ELG1-luciferase reporter, luminescence, 16 h. hit rate 1.3% among 330,000. Potency, µM (top dose mostly 46 µM), for inactives: top-dose activity change, positive = activation, actives largely listed as activators; also: % of control where 0% means no effect; nearly all actives have a fitted effect of over 60% in size
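Step 1: seed 2,000 HEK293T ELG1-luciferase cells per well. Step 2: add compound or DMSO, incubate 16 hr at 37 °C. Step 3: ONE-Glo, 30 min at room temperature, read luminescence.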
NPC1 prom act = NPC1 promoter activation; Huh7 NPC1 promoter luciferase reporter, 24 h; Potency, µM (doses to about 9.22 µM), for inactives: top-dose activation, actives largely listed as activators; hit rate 2.4% among 320,000; also: % of control where 0% means no effect; nearly all actives have a fitted effect of over 60% in size
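Stably transfected Huh7 (NPC1 promoter→luciferase), 1500 cells/well in Opti-MEM + 10% FBS, 2 h settle, then compound 24 h at 37 °C. Luminescence after 10 min with Amplite reagent.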
Rab9 promoter act = activates the Rab9 promoter | Huh7 Rab9 promoter-luciferase reporter, luminescence, 24 h | Potency, µM (highest dose often 9.22 µM), for inactives: top-dose activation, negative = inhibition, usual class: activators | hit rate 2.8% among 320,000; also: % of control where 0% means no effect; nearly all actives have a fitted effect of over 60% in size
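Huh7 cells stably carrying a Rab9 promoter-luciferase reporter, 1500 cells per well in OP-MEM I with 10% FBS, treated with compound 24 hours at 37C. Luciferase activity read by luminescence after 10 minutes with Amplite reagent.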
SMN2 splice enh = increases expression of the SMN2 splice variant; HEK293 SMN2-luciferase splicing reporter, luminescence, 30-36 h; Potency, µM (top dose mostly 46.1 µM), for the others: at the highest dose activity change, positive = activation, hits mostly activators; hit rate 2.8% among 210,000; AID 1458; also: % of control where 0% means no effect; nearly all actives have a fitted effect of over 55% in size
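qHTS luciferase splicing reporter: luminescence rises when SMN2 exon 7 is included in transfected HEK293 cells. Compound exposure lasted 30-36 h at 37C, with 4.5 mM final sodium butyrate as control, followed by a ONE-Glo read.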
* marks the source's active call; other numbers are inactive results; ? = inconclusive; · = not tested or not shown; [ ] = another dose, or the depositor's remark. Calls follow the shape of the dose curve; as a rule, active = well fitted curve in the direction sought with a large enough effect; inconclusive = small, poorly fitted or top-dose-only effect, or another doubt; inactive = no such curve, though single readings can be large; an effect the other way counts as inactive or inconclusive. Potency is read from the fitted curve at half-maximal effect.

SMILES	FLuc counter	ELG1 genotox	NPC1 prom act	Rab9 promoter act	SMN2 splice enh
COc1ccc(N2C(=O)c3cc4ccccc4cc3C2=O)cc1	0%	-1%	23%	1%	·
Cc1ccsc1CCN1C(=O)N(c2ccccc2)C(=O)C1CC(=O)Nc1ccc(Cl)cc1 (stereo not given)	-14%	·	·	·	0%
O=c1cc(-c2ccccc2)nc2n1Cc1ccccc1-2	?	13%	2%	0%	-24%
CCc1ccc(NC(=O)Nc2cccc(OC)c2)cc1	2.7µM*	?	2.8µM*	3.2µM*	14µM*
Cc1cc(C)nc(NC2=NCCN2C(=S)Nc2ccc(C)c(C)c2)n1	3%	2%	-8%	-9%	·
O=C(OCC1CC(c2ccccc2)=NO1)c1ccc(Br)cc1 (stereo not given)	6%	0%	0%	2%	?
COC(=O)c1cc2occc2n1Cc1nc(-c2ccccc2)oc1C	-2%	·	·	·	2%
O=C(NCC(c1ccco1)N1CCCCC1)c1cc2c(s1)CCCC2 (stereo not given)	-16%	-1%	0%	-5%	·
COc1ccccc1NC(=O)c1ccccc1NC(=O)c1ccccc1	15µM*	·	·	·	-8%
CN(C)c1ccc(/C=C2\C(=N)N3C(=NC2=O)Sc2cc(S(C)(=O)=O)ccc23)cc1	-3%	-6%	-2%	-2%	·
CCc1ccc(-c2cnc3ccccc3n2)cc1NC(=O)CNC(=O)c1ccccc1	2.7µM*	3.7µM*	3.5µM*	4µM*	·
Cc1ccc2[nH]c(=O)c(CN(C)C(=O)c3cccs3)cc2c1	-7%	7%	9%	-1%	-9%
O=C(CC1C(=O)N(c2ccccc2)C(=O)N1Cc1ccc2c(c1)OCO2)Nc1ccccc1 (stereo not given)	-10%	·	·	·	4%
COc1ccc(/C=N/Nc2cn[nH]c(=O)c2Cl)cc1	?	21µM*	18%	24%	?
COC(=O)c1cc2c(=O)c3ccccc3oc2nc1/C=C/N(C)C	?	-2%	-3%	0%	·
O=C(O)c1ccc(NC(=O)c2cccc(NC(=O)c3cccs3)c2)cc1	?	0%	1%	15%	·
COc1ccc(Cl)cc1C(=O)Nc1ccc2oc(-c3ccc(C(C)(C)C)cc3)nc2c1	9.5µM*	·	·	·	-5%
CC1(C)C[C@@H](O)[C@]2(C)CC[C@]3(C)C(=CCC4[C@@]5(C)CC[C@H](O)[C@](C)(CO)C5CC[C@]43C)[C@@H]2C1 (stereo not given in full)	·	1%	·	·	·
CCOc1cccc(/C=N/NC(=O)c2cccnc2)c1O	19µM*	?	-21%	-11%	·
O=C(Nc1onc2c1CCCC2)c1ccc(Cl)cc1	1.9µM*	·	·	·	8.9µM*
C=C(C)CN(CC)C(=O)CCc1nnc(CCCc2ccccc2)o1	12µM*	?	3.5µM*	3.2µM*	·
Cc1cn2c(=O)c(S(=O)(=O)Nc3ccc(F)cc3F)c(C)nc2s1	2%	·	·	·	·
CCCC(=O)Nc1nc2ccc(OC)cc2s1	7.6µM*	?	0.89µM*	1.8µM*	10µM*
O=C(Cn1c(SCc2ccc(F)cc2)nc2cccnc21)Nc1ccccc1F	9.5µM*	·	·	·	·
Cc1ccc(-n2ncc3c(NNC(=O)c4ccco4)ncnc32)cc1C	?	27%	8%	17%	·
SMILES	FLuc counter	ELG1 genotox	NPC1 prom act	Rab9 promoter act	SMN2 splice enh
Clc1cccc(CSc2nncn3c2cc2sccc23)c1	6%	·	·	·	·
CC(=O)OCc1ccco1	·	·	·	·	-1%
O=C(O)COc1ccccc1/C=N/NC(=O)c1cc(-c2ccccc2)nc2ccccc12	2.7µM*	0%	0%	-2%	·
C=CCOc1ccc(/C=N/Nc2ccccn2)cc1OC	5.4µM*	?	3.5µM*	?	11µM*
COc1ccc(C(C(=O)NC(C)(C)C)N(C(=O)CCC(=O)Nc2cc(C)on2)c2cccc(C)c2C)cc1 (stereo not given)	0%	-3%	-3%	14%	·
CC(=O)Nc1ccc(CNc2ncnc3ccc(-c4c(C)noc4C)cc23)cc1	-13%	4.1µM*	-11%	-2%	·
COC(=O)c1ccc(NC(=S)Nc2ccccn2)cc1	?	?	2.8µM*	1.8µM*	11µM*
CCOC(=O)c1ccc(S(=O)(=O)NNC(=O)c2cccc(N(C)C)c2)cc1	19µM*	0%	5%	18%	15%
Oc1ccc(/C=N/N2CCCCC2)cc1O	?	?	-22%	-3%[1.84 µM]	·
CCOc1ccc(-c2nc(SCC(=O)NC3CCCC3)c(-c3ccccc3)[nH]2)cc1OC	24µM*	·	·	·	-85%
CN(Cc1nc(C(c2ccccc2)c2ccccc2)no1)CC1COCCO1 (stereo not given)	15µM*	?	?	?	·
O=C(CSc1nnc(-c2ccccn2)o1)Nc1cccc(Cl)c1	·	6%	?	2.2µM*	·
CN1/C(=C\C=C2/C(=O)Oc3ccccc3C2=O)C(C)(C)c2ccccc21	?	?	?	2.8µM*	?
CCc1nnc(NC(=O)c2ccc(OC)cc2)s1	4.8µM*	-9%	0.71µM*	0.32µM*	3.2µM*
Cc1nn(Cc2ccc(C(=O)NC(C)(C)C)o2)c(C)c1Br	-1%	-8%	-21%	-24%	-48%
Cc1cc(Br)ccc1OCc1nc(-c2cccnc2)no1	?	21µM*	29%	?	?
Cc1ccccc1CSc1nnc(-c2ccncc2)o1	?	12%	9%	17%	16%
COC(=O)C1=C(O)/C(=C\c2cc(C)n(-c3ccccc3F)c2C)N=C1C	0.85µM*	?	7%	27%	2%
NC(C(=O)O)c1cc(O)cc(O)c1 (stereo not given)	·	·	·	·	-1%
COc1ccc(S(=O)(=O)Nc2cc3c(cc2NCc2ccccc2)n(C)c(=O)n3C)cc1OC	?	·	·	·	3.5µM*
Cc1ccccc1OC(=O)CSc1nnc(-c2cccs2)o1	5%	·	·	·	·
O=C(NC(=S)NNC(=O)c1ccccc1O)c1ccccc1	24µM*	7%	-2%	10%	·
CCN(CC)CC(=O)Nc1nc(-c2ccc(Cl)cc2)cs1	-19%	4%	19%	3%	-2%
C/C(=N\NC(=O)c1cc2ccccc2cc1O)c1ccccn1	4.8µM*	?	2µM*	-24%	·
Cc1nc2ccc(NC(=O)N(C(C)C)C(C)C)cc2s1	?	?	9%	2%	7%
COCCN(CCOC)C(=O)c1ccc(CSc2nc3ccccc3s2)cc1	17µM*	12%	27%	17%	·
CCN1C(=O)c2cccc3c(NC(=O)c4ccc(S(=O)(=O)N(C)C)cc4)ccc1c23	-8%	16%	-5%	-6%	13µM*
CC(=O)Nc1ccc(S(=O)(=O)Nc2nc3ccccc3nc2Nc2cccc(O)c2)cc1	?	5%	-6%	0%	·
CC(C)N(CCC(=O)c1ccc2ccccc2c1)Cc1ccccc1	-18%	-5%	-34%[46.1 µM]	-41%[46.1 µM]	6%
COc1ccc(-c2ncc(CN3CCC(CO)(Cc4cccc(OC)c4)CC3)cn2)cc1	?	-9%	-7%	-2%	·

Source: PubChem
